Chronic BCR inh: inhibitors of chronic active B-cell receptor signaling | ABC-DLBCL IkBa-CBG/CBR reporter, luminescence ratio, 4 h | Potency, µM (top dose mostly 46.1 µM), actives largely listed as inhibitors | 0.05% of 340,000 active; active = well fitted inhibition curve with a large enough effect in the signal ratio, with a control signal flat, not every such curve was filed as active; inconclusive = small, poorly fitted or top-dose-only effect, or effect the other way, or a change in a side signal; the % refers to the signal ratio
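TMD8 human ABC-DLBCL cells with doxycycline-inducible IκBα–green luciferase fusion and unfused red luciferase, in 0.5% FBS medium; compounds up to 46 uM, 4 h at 37C. Green/red luminescence ratio, filter-overlap corrected, fitted to concentration-response curves.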
IL1B secr inh: blocks inflammasome-driven IL-1 beta release | THP-1 LPS/ATP IL-1B secretion, AlphaLISA, 16 h; active compounds read low | activity change, % at 57.5 µM | 4.7% of 360,000 active | AID 743279; in the data active = activity change below about -50%; inconclusive = mostly about -30% to -49%
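THP-1 cells pretreated 1 hr with compounds (up to 57.5 uM final), then stimulated with LPS (250 ng/mL final) plus ATP (1.25 mM final); secreted IL-1B measured by AlphaLISA after 16 hr, decreased signal indicating inhibition.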
MCF10A rereplic: DNA re-replication induction in MCF 10a cells. MCF 10A DNA re-replication, Hoechst nuclear intensity, 48 h. Potency, µM (highest dose often 46.1 µM), actives largely listed as activators. 2.9% of 350,000 active. AID 624296; also: nearly all actives have a fitted effect of over 50% in size
DT40 TDP1 CPT: DT40-hTDP1 cell growth loss with CPT. chicken DT40 Tdp1-/-;hTDP1 cells + 20 nM CPT, ATP luminescence, 48 h. Potency, µM (doses to about 46.2 µM), most hits filed as inhibitors. 12% of 420,000 active; also: nearly all actives have a fitted effect of over 55% in size
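Chicken DT40 Tdp1-/- cells complemented with human TDP1, 400 cells/well, exposed to compounds plus 20 nM camptothecin for at least 48 h at 37 C; viability read as ATP content by CellTiter-Glo luminescence.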
SW480 rereplic: induces DNA re-replication in SW480 colon adenocarcinoma cells. SW480 DNA re-replication, Hoechst DNA content imaging, 48 h. Potency, µM (doses to about 46.1 µM), most hits filed as activators. 1.8% of 340,000 active. AID 624297; also: nearly all actives have a fitted effect of over 55% in size
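Per well, 250 cells were exposed to pinned compound for 48 hr. Nuclear DNA was visualised with Hoechst (40 min, 37 C) and total object intensity recorded by fluorescence scanning.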
TDP1 cell noCPT: qHTS for Inhibitors of human tyrosyl-DNA phosphodiesterase 1 (TDP1): qHTS in cells in absence of CPT | DT40 Tdp1-/- hTDP1 cells, no CPT, ATP luminescence, 48 h | AID 686978, 2013 | Potency, µM (titrated, usually from 46.2 µM), most hits filed as inhibitors | 15% of 420,000 active; also: nearly all actives have a fitted effect of over 55% in size
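DT40 Tdp1-/-;hTDP1 cells, no CPT (DMSO vehicle only), 400 cells/well; compounds pin-transferred; ≥48 hr, 37 °C; CellTiter-Glo 30 min RT dark, luminescence read.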
Hits are given with their value; . = inactive; ? = inconclusive; / = no result given; [ ] = another dose, or the depositor's remark. Only some compounds are listed: those with a hit (about 19% of all), similar ones and a draw of the others. Unless noted, calls follow the shape of the dose curve; as a rule, active = well fitted curve in the direction sought with a large enough effect; inconclusive = small, poorly fitted or top-dose-only effect, or another doubt; inactive = no such curve, though single readings can be large; an effect the other way counts as inactive or inconclusive.

SMILES	Chronic BCR inh	IL1B secr inh	MCF10A rereplic	DT40 TDP1 CPT	SW480 rereplic	TDP1 cell noCPT
COc1ccc(OCC(=O)Nc2ncc3c(n2)CC(C)(C)CC3=O)cc1	?	.	.	.	.	.
COc1ccc(C(=O)N(C)CC2CCN(CCc3cccc(C(F)(F)F)c3)CC2)cc1C	.	-60.6	?	?	?	?
CC[C@@]12CCCN3CCc4c(n(c5ccccc45)[C@](O)(C(=O)OC)C1)C32 (some centres undefined)	/	/	.	/	.	/
CC1(C)C(=O)C=C(N2CCCCC2)c2ccccc21	/	.	/	?	/	?
CCN1CCN(c2cc(C)c3cc(NC(=S)N(CC)CC)ccc3n2)CC1	?	.	?	?	?	?
CCn1c(SCC(=O)N/N=C(/C)c2ccncc2)nc2ccccc21	.	.	.	.	.	?
COc1ccc(CNC(=O)COC(=O)Cc2ccc(Cl)cc2Cl)cc1	.	.	.	.	.	?
O=C(c1ccco1)N1CCC(c2nc3c(nnn3Cc3ccccc3Cl)c(=O)[nH]2)CC1	.	.	.	?	.	?
Cc1sc(NC(=O)CN(Cc2ccccc2)C(=O)C2CC2)c(C(N)=O)c1C	.	.	.	8.2µM	.	4.61µM
COc1ccc2oc3cc(NCCN(C)C)ccc3c(=O)c2c1	/	/	/	?	/	26µM
CC(=O)c1cc(-c2ccc(F)cc2)n(CC(=O)NC2CCC(C)CC2)c1C (centres undefined)	.	/	/	?	/	?
COC(=O)c1sccc1OCc1cccc(OC)c1	?	.	.	.	.	.
CCOc1ccccc1Nc1nc2ccccc2nc1NS(=O)(=O)c1ccc(Cl)cc1	/	/	/	?	/	5.17µM
CC(C)Oc1ccc2c(c1)OC(c1ccccc1)(C(F)(F)F)NC2=O (centres undefined)	.	.	?	?	.	26µM
CC(C)OCCCNC(=O)COCC(=O)Nc1ccc(OCCc2ccccc2)cc1	.	.	.	18µM	.	13µM
Cc1cc(C)cc(C(=O)OCC(=O)N2CCCCCC2)c1	?	.	.	.	.	.
O=C(NCc1cc(C(F)(F)F)ccc1Cl)c1cccc2c1C(=O)c1ccc(N3CCC(Cc4ccccc4)CC3)cc1S2(=O)=O	.	.	.	?	.	?
O=C(CC1SC(=O)N(c2ccccc2)C1=O)Nc1ccc(Cl)cc1 (centres undefined)	?	.	.	7.31µM	.	20.6µM
Cc1ccc(NC(=O)c2cnn3c2NC(c2ccccc2)=CC3c2ccccc2)cc1 (centres undefined)	/	/	/	10µM	/	?
Oc1cccc(C=NNc2ccccn2)c1	/	-86.6	.	.	.	.
COC(=O)c1ccc2c(c1)N(Cc1ccccc1)C(=O)c1ccccc1S2(=O)=O	.	/	/	16µM	/	?
Cc1cc(C)c(C)c(S(=O)(=O)NCc2ccc(C(=O)NCC3CCCO3)cc2)c1C (centres undefined)	.	.	.	?	.	.
CCCCCCCCCCCCC/C=C/[C@@H](O)[C@H](CO)NC(=O)CCCCCCC	/	/	/	.[4.12 µM]	/	.[4.12 µM]
O=C(COC(=O)COc1cccc(C(F)(F)F)c1)NC(=O)NC1CCCCC1	.	.	.	.	.	?
COCCn1c(C)cc(C2=NNC(=Nc3ccccc3)SC2)c1C	.	.	.	22.4µM	.[9.22 µM]	15.8µM
SMILES	Chronic BCR inh	IL1B secr inh	MCF10A rereplic	DT40 TDP1 CPT	SW480 rereplic	TDP1 cell noCPT
COC(=O)c1ccccc1NC(=O)CN(C)S(=O)(=O)c1ccc(OC)c(C)c1	?	.	.	23µM	?	?
COc1ccc(N2C[C@H](CSC)[C@@H](CC(=O)Nc3ccc(Br)cc3)C2=O)cc1	/	.	/	?	/	21µM
COc1cc(/C=C/c2nc3ccccc3nc2/C=C/c2cc(OC)c(OC)c(OC)c2)cc(OC)c1OC	/	/	/	1.3µM	/	4.5µM
c1csc(-c2cc(N3CCCCC3)c3ccccc3n2)c1	.	.	21µM	.	.	?
CCc1nn(CC(=O)NCCCN2CCN(C)CC2)c(=O)c2cc3sccc3n12	.	.	.	.	.	.
CCCCCCN1C[C@H](n2cc(-c3ccc(F)cc3)nn2)[C@@H](O)C[C@@H]1c1ccc(Cl)cc1	/	-104.4	/	?	/	16.4µM
CCOc1ccccc1CNC(=O)c1ccc(NC(=O)N2CCSc3ncccc32)cc1	/	/	/	21µM	/	15µM
COc1ccc(N2C(=O)CSC23C(=O)N(CC(=O)Nc2ccccc2F)c2ccccc23)cc1 (centres undefined)	/	/	/	.	/	.
Cc1c(Cl)cccc1NC(=O)NCc1c(-n2cccc2)sc2c1CCCC2	/	/	/	.	/	.
CCOC(=O)C[n+]1cccc(Br)c1	/	/	/	.	/	.
CCc1cc2c(=O)c(-c3cnn(-c4ccccc4)c3)c(C)oc2c(CN2CCCCC2)c1O	.	.	?	?	.	26µM
COC(=O)c1ccc(CN2CCC3(CCC(CNC(=O)c4ccccc4)O3)CC2)cc1 (centres undefined)	/	/	/	.[9.04 µM]	/	.
N#Cc1ccccc1OCC(=O)NCC(c1cccs1)N1CCOCC1 (centres undefined)	.	.	.	.	.	.
COC(=O)c1ccc2nc(-c3ccc(C#N)cc3)c(Cc3cccc(F)c3)n2c1	/	.	/	15µM	/	18µM
CCOc1ccc(NC(=O)c2ccc(F)cc2F)cc1	/	.	.	.	?	.
COc1cc(/C=N/Nc2ccc(Cl)nn2)cc(OC)c1O	?	.	.	.	.	.
COc1cc(/C=C/c2ccc3ccccc3n2)cc(OC)c1OC	/	/	/	0.16µM	/	0.071µM
O=C(Nc1ccccn1)c1ccc2ccccc2c1O	?	.	.	.	.[9.22 µM]	15µM
CCN(CC)C(=O)CSc1nc(-c2cccs2)cc(-c2cccs2)c1C#N	?	.	?	23µM	.	?
Cc1ccc(-c2nnc(Nc3ccc(S(N)(=O)=O)cc3)c3ccccc23)cc1S(=O)(=O)N1CCOCC1	/	/	/	16.4µM	/	?
COc1ccc(/C=N/NC(=O)c2cccc([N+](=O)[O-])c2)cc1O	.	.	?	.	?	?
COC(=O)c1ccc(CSc2nc3ccccc3c(=O)n2-c2ccc(OC)c(OC)c2)o1	.	?	.	16.4µM	.	?
COc1cc(NC(=O)c2ccc([N+](=O)[O-])cc2)ccc1NC(=O)C(C)C	?	.	.	.	.	.
O=C(/C=C/c1ccc2ccccc2n1)N1CCN(S(=O)(=O)c2ccccc2F)CC1	?	-76	?	23µM	.	18µM
O=C(c1ccccc1C(F)(F)F)N1CCOc2c(cc(-c3nc4ccccc4s3)cc2OC2CCOC2)C1 (centres undefined)	/	/	/	.[9.04 µM]	/	.
Cc1cccc(C)c1NC(=O)Cn1nc(-c2ccc(Cl)s2)ccc1=O	.	.	.	.	?	.

Assay outcomes: PubChem, National Center for Advancing Translational Sciences (NCATS)
